Only some compounds are listed: those with a hit (about 7.4% of all), similar ones and a draw of the others.
HEK293 viab – GF-AFC viability counterscreen for inhibitors of alpha-synuclein gene (SNCA) expression | Potency, µM (top dose mostly 57.1 µM), most hits filed as cytotoxic | actives 0.12% (n = 150,000) | AID 1671193, 2021 | HEK-293-SNCA-luc viability, GF-AFC fluorescence, 24 h; note: nearly all actives have a fitted effect of over 30% in size
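Cytotoxicity counterscreen: after 24 h compound treatment of genome-edited SNCA-luciferase HEK-293 cells, live-cell protease substrate GF-AFC read by fluorescence after 30 min; activity scaled between DMSO (0%) and medium-only (-100%), curves Hill-fitted.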
NPR1 antag – Natriuretic polypeptide receptor (hNpr1) antagonism - Primary qHTS; Atrial natriuretic peptide receptor 1 (Homo sapiens), P16066; HEK293 hNpr1 GloSensor cGMP, ANP-stimulated luminescence; Potency, µM (top dose mostly 46.3 µM), actives largely listed as inhibitors; actives 1.6% (n = 76,000); AID 1347048, 2019; calls by dose curve; note: nearly all actives have a fitted effect of over 60% in size
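HEK293 cells stably expressing human Npr1 and cGMP GloSensor pGS-40F, loaded 2 h with 2% GloSensor reagent, given compound 30 min at room temperature. Luminescence read before and 20 min after 0.1 nM hNppA.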
Luciferase inh – Firefly luciferase inhibition profiling of diverse chemical library using quantitative high-throughput screening. Luciferin 4-monooxygenase (Photinus pyralis), P08659. purified P. pyralis luciferase, luminescence, biochemical. Potency, µM (series often up to 115 µM), hits mostly inhibitors. actives 2.5% (n = 76,000); note: nearly all actives have a fitted effect of over 65% in size
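Purified P. pyralis luciferase (10nM final) in 50mM Tris acetate pH 7.5, 10mM Mg acetate, 0.01% Tween-20, 0.05% BSA with 10uM D-luciferin and 10uM ATP. Compounds titrated qHTS. Luminescence imaged on CCD.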
NIH3T3 tox – Cytotoxic Profiling in NIH 3T3 Cell Line of Diverse Libraries Using Quantitative High-Throughput Screening; NIH 3T3 viability, CellTiter-Glo ATP luminescence, 48-72 h; Potency, µM (series often up to 96.7 µM), most hits filed as inhibitors; actives 4.3% (n = 94,000); note: nearly all actives have a fitted effect of over 55% in size
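Cytotoxicity was measured by CellTiter-Glo ATP luminescence after 48 or 72 h compound exposure at 37 °C. Mouse NIH 3T3 fibroblasts were seeded at 400 cells/well and dosed by 23 nL pin transfer.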
HEK293 tox – Cytotoxic Profiling in HEK 293 Cell Line of Diverse Libraries Using Quantitative High-Throughput Screening; HEK 293 viability, ATP luminescence (CellTiter-Glo), 48-72 h; Potency, µM (top dose mostly 115 µM), most hits filed as inhibitors; actives 6.6% (n = 94,000); AID 1345083, 2018; note: nearly all actives have a fitted effect of over 60% in size
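ATP-coupled CellTiter-Glo luminescence served as viability read-out, recorded 10 min after reagent addition at room temperature. HEK 293 cells, 250 cells/well, had been incubated with pintool-transferred compound for 48 or 72 hr at 37 degree Celsius.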
SNCA expr inhib – Primary qHTS assay for inhibitors of alpha-synuclein gene (SNCA) expression; Potency, µM (titrated, usually from 57.2 µM), usual class: inhibitors; HEK-293 SNCA-luciferase knock-in, luminescence, 24 h; actives 0.17% (n = 140,000); note: nearly all actives have a fitted effect of over 45% in size
Npr1 antag conf – Natriuretic polypeptide receptor (hNpr1) antagonism - Confirmation; shares compounds with NPR1 antag; HEK293 hNpr1 cGMP GloSensor luminescence, ANP-stimulated; Potency, µM (highest dose often 57.6 µM), most hits filed as inhibitors; actives 76% (n = 1,400); AID 1347044, 2019; calls by dose curve; note: nearly all actives have a fitted effect of over 70% in size
Npr2 selectivity – Natriuretic polypeptide receptor (hNpr2) antagonism - Subtype selectivity assay | shares compounds with NPR1 antag | HEK293 hNpr2 GloSensor cGMP luminescence, CNP-stimulated | Potency, µM (series often up to 57.6 µM), actives largely listed as inhibitors | actives 67% (n = 1,400); calls by dose curve; note: nearly all actives have a fitted effect of over 70% in size
Target sequence (P20594 whole entry, looked up): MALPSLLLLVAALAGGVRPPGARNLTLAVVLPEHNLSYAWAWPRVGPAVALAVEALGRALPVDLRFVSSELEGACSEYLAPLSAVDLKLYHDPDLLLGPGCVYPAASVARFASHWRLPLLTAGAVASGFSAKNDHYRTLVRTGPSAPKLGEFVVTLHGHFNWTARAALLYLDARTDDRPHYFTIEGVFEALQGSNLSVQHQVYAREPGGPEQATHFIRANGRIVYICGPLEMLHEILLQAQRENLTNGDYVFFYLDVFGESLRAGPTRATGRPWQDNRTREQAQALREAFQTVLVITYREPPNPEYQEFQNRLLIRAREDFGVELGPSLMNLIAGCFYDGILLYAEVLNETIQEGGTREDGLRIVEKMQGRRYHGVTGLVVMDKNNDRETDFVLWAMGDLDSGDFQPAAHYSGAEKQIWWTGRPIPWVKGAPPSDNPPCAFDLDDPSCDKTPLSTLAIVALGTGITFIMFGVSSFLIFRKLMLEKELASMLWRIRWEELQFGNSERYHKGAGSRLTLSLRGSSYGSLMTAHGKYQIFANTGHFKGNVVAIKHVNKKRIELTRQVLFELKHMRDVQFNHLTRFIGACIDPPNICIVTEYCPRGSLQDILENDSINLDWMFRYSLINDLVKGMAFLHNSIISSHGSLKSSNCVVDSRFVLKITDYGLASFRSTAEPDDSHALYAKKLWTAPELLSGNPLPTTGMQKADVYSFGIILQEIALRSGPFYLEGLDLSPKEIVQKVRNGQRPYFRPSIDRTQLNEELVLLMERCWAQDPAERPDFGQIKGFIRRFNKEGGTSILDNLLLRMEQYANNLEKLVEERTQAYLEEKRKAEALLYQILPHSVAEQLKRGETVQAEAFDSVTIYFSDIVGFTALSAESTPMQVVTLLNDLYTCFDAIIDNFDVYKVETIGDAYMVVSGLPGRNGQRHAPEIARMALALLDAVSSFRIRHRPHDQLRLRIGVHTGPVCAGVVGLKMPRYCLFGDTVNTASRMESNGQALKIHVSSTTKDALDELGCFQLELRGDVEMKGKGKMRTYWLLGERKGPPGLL
FLuc counter – Natriuretic polypeptide receptor (hNpr1) antagonism - Confirmation firefly luciferase (FLuc) inhibition counterscreen; AID 1347047, 2019; actives 0.7% (n = 1,400); shares compounds with NPR1 antag; Potency, µM (top dose mostly 57.6 µM), hits mostly inhibitors; purified FLuc enzyme, luminescence, Km substrate
GloSensor cGMP – Natriuretic polypeptide receptor (hNpr1) antagonism - Counterscreen GloSensor control cell line | Potency, µM (top dose mostly 57.6 µM), hits mostly inhibitors | HEK293 GloSensor cGMP, SNP-stimulated, luminescence | actives 69% (n = 1,400) | shares compounds with NPR1 antag; calls by dose curve; note: nearly all actives have a fitted effect of over 70% in size
Large screens that a line does not name were inactive (follow-up assays come after a bar, where shown). Unless noted, calls come from the whole dose curve; as a rule, active = well fitted curve in the direction sought with a large enough effect; inconclusive = small, poorly fitted or top-dose-only effect, or another doubt; inactive = no such curve, though single readings can be large; an effect the other way counts as inactive or inconclusive.

O=C(Cc1ccc(Cl)cc1)N1Cc2ccccc2CC2(CCCN2CC2CCNC2)C1 (stereo unspecified)	NIH3T3 tox 16µM, HEK293 tox 28µM (no result: NPR1 antag, Luciferase inh) | Npr1 antag conf 22µM | Npr2 selectivity 6.1µM | FLuc counter inactive | GloSensor cGMP inactive
COc1cc2c(cc1Oc1cccc(N(C)C)c1)NC(=O)C21CCN(c2ncc(F)cn2)CC1	NIH3T3 tox inconclusive
O=C(c1ccsc1)N1[C@H]2CC[C@@H]1c1cnc(-c3ccc(F)cc3)nc1C2	NPR1 antag 8.9µM, HEK293 tox 40µM | Npr1 antag conf 14µM | Npr2 selectivity 11µM | FLuc counter inactive | GloSensor cGMP 12µM
COCCN1CCC(N2CCN(C(=O)Cc3ccc(Cl)cc3)CC2)C1=O (stereo unspecified)	none
O=C1C[C@@H]2CCN(C3COC3)C[C@@H]2CCN1	none (no result: NPR1 antag, Luciferase inh)
O=C1CS(=O)C2(CCNCC2)N1C1CCCC1 (stereo unspecified)	none
CCCS(=O)(=O)N1[C@H]2CC[C@@H]1c1cnc(-c3ccc(F)cc3)nc1C2	NPR1 antag 18µM, NIH3T3 tox inconclusive, HEK293 tox inconclusive | Npr1 antag conf 17µM | Npr2 selectivity 19µM | FLuc counter inactive | GloSensor cGMP 14µM
CCn1nccc1C(=O)N1[C@H]2CC[C@@H]1c1cnc(-c3ccccc3)nc1C2	NPR1 antag 13µM, HEK293 tox inconclusive | Npr1 antag conf 17µM | Npr2 selectivity 22µM | FLuc counter inactive | GloSensor cGMP 15µM
COc1ccccc1C(=O)N1[C@H]2CC[C@@H]1c1cnc(-c3ccc(F)cc3)nc1C2	NPR1 antag 8.9µM, NIH3T3 tox inconclusive, HEK293 tox inconclusive | Npr1 antag conf 17µM | Npr2 selectivity 15µM | FLuc counter inactive | GloSensor cGMP 12µM
CCC(CC)c1cc([C@H]2CN3CC[C@H]2C[C@@H]3CNC(=O)COc2ccccc2)nc(-c2ccncc2)n1	HEK293 viab inconclusive, NPR1 antag 11µM, NIH3T3 tox 22µM, HEK293 tox 28µM, SNCA expr inhib inconclusive | Npr1 antag conf 17µM | Npr2 selectivity 17µM | FLuc counter inactive | GloSensor cGMP inactive
Cc1ccnn1CC(=O)N1C[C@@H](c2ccc3c(c2)OCO3)[C@@H]2[C@H]1C1CCN2CC1	none
COc1ccc(N(C(=O)Oc2c(C)cccc2C)c2ccnc(Nc3ccc(N4CCN(C)CC4)cc3)n2)c(OC)c1	HEK293 viab inconclusive (no result: NPR1 antag, Luciferase inh, NIH3T3 tox, HEK293 tox)
COc1cc2c(cc1Oc1cccc(N(C)C)c1)NC(=O)C21CCN(Cc2cccc(O)c2)CC1	NPR1 antag 11µM, NIH3T3 tox inconclusive, HEK293 tox 25µM | Npr1 antag conf 19µM | Npr2 selectivity 22µM | FLuc counter inactive | GloSensor cGMP 17µM
COc1cc2c(cc1Oc1cccc(N(C)C)c1)NC(=O)C21CCN(Cc2ccccc2)CC1	NPR1 antag 11µM, NIH3T3 tox 25µM, HEK293 tox 28µM, SNCA expr inhib inconclusive | Npr1 antag conf 17µM | Npr2 selectivity 19µM | FLuc counter inactive | GloSensor cGMP 9.7µM
COCCOCC(=O)N1[C@H]2CC[C@@H]1c1cnc(-c3ccc(F)cc3)nc1C2	NIH3T3 tox inconclusive
CCn1ccc(C(=O)N2[C@H]3CC[C@@H]2c2cnc(-c4ccc(F)cc4)nc2C3)n1	HEK293 tox inconclusive
O=C(Cc1ccccc1)N1Cc2ccccc2CC2(CCCN2Cc2ccncc2)C1 (stereo unspecified)	HEK293 tox inconclusive (no result: NPR1 antag, Luciferase inh)
O=C(CC1CCCC1)N1[C@H]2CC[C@@H]1c1cnc(-c3ccc(F)cc3)nc1C2	NPR1 antag 4µM, HEK293 tox inconclusive | Npr1 antag conf 4.3µM | Npr2 selectivity 6.1µM | FLuc counter inactive | GloSensor cGMP 4.3µM

From PubChem
